Source: PubChem BioAssay (National Center for Advancing Translational Sciences (NCATS))
GLS inh = glutaminase GLS (human) inhibition; O94925; GLS enzymatic activity, qHTS titration; Potency, µM (highest dose often 45.5 µM), for inactives: at the top dose activity change, negative = inhibition, hits mostly inhibitors; actives 0.21% (n = 410,000); note: % is set by controls: 0 for no effect and ±100 for the full control effect
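Glutamate formation by hKGA was monitored fluorometrically using coupled glutamate oxidase, HRP and Amplex Red. Substrate was added as 1 mM L-glutamine solution; incubation was 30 min at RT after an initial read.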
HP1b chromo inh = HP1-beta chromodomain-methylated histone interaction inhibition | actives 0.56% (n = 390,000) | Potency, µM (highest dose often 114 µM), for inactives: top-dose activity change, negative = inhibition, hits mostly inhibitors | P83916 | AlphaScreen HP1-beta / biotin-H3K9me3 peptide binding; note: nearly all actives have a fitted effect of over 70% in size
Target sequence (P83916 whole entry, looked up): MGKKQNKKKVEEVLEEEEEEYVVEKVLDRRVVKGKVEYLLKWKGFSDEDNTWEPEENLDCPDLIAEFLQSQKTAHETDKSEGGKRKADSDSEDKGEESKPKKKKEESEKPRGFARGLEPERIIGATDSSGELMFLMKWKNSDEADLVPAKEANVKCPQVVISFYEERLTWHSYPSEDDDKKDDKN
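AlphaScreen: HP1-beta (50 nM) preformed 30 min with biotin-H3(1-18)K9me3 peptide (50 nM) in PBS pH 7.4, 0.01% Tween-20. Compound added for 30 min at RT, then streptavidin donor/nickel chelate acceptor beads (10 ug/mL) for 30 min.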
BAZ2B block = inhibitors of human BAZ2B bromodomain | AID 504333 | AlphaScreen BAZ2B-H3K14Ac peptide displacement | Potency, µM (highest dose often 114 µM), for the others: at the highest dose activity change, negative = inhibition, most hits filed as inhibitors | actives 4.4% (n = 360,000) | Q9UIF8; note: % is set by controls: 0 for no effect and ±100 for the full control effect; nearly all actives have a fitted effect of over 60% in size
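Inhibition is scored as reduced AlphaScreen emission. The BAZ2B/b-H3(5-23)K14Ac complex (50 nM each) in PBS pH 7.4, 0.01% Tween-20 meets compound (up to 110 uM) for 30 min at RT before bead addition.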
G9a block = inhibitors of human histone lysine methyltransferase G9a; Q96KQ7; G9a H3K9 monomethylation, AlphaScreen, 2 h; Potency, µM (top dose mostly 102 µM), inactives show at the top dose activity, negative = inhibition, most hits filed as inhibitors; actives 8.8% (n = 350,000); AID 504332; note: % is set by controls: 0 for no effect and ±100 for the full control effect; nearly all actives have a fitted effect of over 75% in size
Target sequence (Q96KQ7 913-1193 limits assumed): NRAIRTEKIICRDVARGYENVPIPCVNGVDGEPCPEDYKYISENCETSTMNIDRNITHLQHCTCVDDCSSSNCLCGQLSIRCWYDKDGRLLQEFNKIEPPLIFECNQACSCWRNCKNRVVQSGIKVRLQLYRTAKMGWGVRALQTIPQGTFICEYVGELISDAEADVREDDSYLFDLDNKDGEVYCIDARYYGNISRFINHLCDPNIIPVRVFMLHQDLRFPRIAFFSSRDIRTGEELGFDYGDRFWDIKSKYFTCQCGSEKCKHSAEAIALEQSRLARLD
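AlphaScreen read-out: biotin-H3K9 peptide (500 nM) methylation by 20 nM enzyme with 20 uM SAM, 2 h at room temperature after 15 min compound preincubation; anti-monomethyl H3K9 antibody plus donor/acceptor beads, 10 min dark.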
JMJD2A Tudor = inhibitors of human JMJD2A Tudor domain | O75164 | AlphaScreen JMJD2A-Tudor / H3K4me3 peptide binding | Potency, µM (titrated, usually from 114 µM), without a hit: top-dose activity change, negative = inhibition, actives largely listed as inhibitors | actives 4.4% (n = 390,000) | AID 504339; note: % is set by controls: 0 for no effect and ±100 for the full control effect; nearly all actives have a fitted effect of over 50% in size
An asterisk follows results filed as active; ? = inconclusive; nt = no result given; [ ] = dose if it differs, or a comment. The list is not random: actives were taken first. Their share in the collection is about 10%. Calls come from the whole dose curve; as a rule, active = well fitted curve in the direction sought with a large enough effect; inconclusive = small, poorly fitted or top-dose-only effect, or another doubt; inactive = no such curve, though single readings can be large; an effect the other way counts as inactive or inconclusive. Potency is the fitted concentration of half-maximal effect.

SMILES	GLS inh	HP1b chromo inh	BAZ2B block	G9a block	JMJD2A Tudor
Nc1nc(CN2CCN(c3ccccc3F)CC2)nc(N2CCCc3ccccc32)n1	2%	3%	50µM*	?	?
Cc1ccc(C2c3c(oc4ccccc4c3=O)C(=O)N2CCCN2CCOCC2)o1 (centres undefined)	-11%	23%	-4%	?	14µM*
CCCCNC(=O)c1cc2c(=O)n3cccc(C)c3nc2n1C	nt	nt	-2%	2%	nt
COCCNc1ccc(S(=O)(=O)N2CCCC2)cc1[N+](=O)[O-]	-1%	-25%	-6%	-8%	-18%
CCC(C)NC(=O)C(Cc1ccccc1)NS(=O)(=O)c1ccc2c(c1)CCC(=O)N2 (centres undefined)	0%	22%	-2%	6%	-16%
COc1ccc(-c2noc(CCC(=O)NCCN(C)Cc3ccccc3)n2)cc1	-2%	39%	-4%	1%[59 µM]	-16%
COc1ccccc1Nc1nc(C)cc(C)n1	-3%	43%	7%	5%	8%
O=C(CSc1nnc(SCc2cccc3ccccc23)s1)N=Nc1c(O)[nH]c2ccccc12	nt	nt	50µM*	?	nt
O=C(O)CNC(=O)CC1S/C(=N/N=C/c2ccccc2O)NC1=O (centres undefined)	-17%	14%	50µM*	8%	?
CCOC(=O)N1CCN(Cc2nc3cc(NC(=O)c4ccccc4[N+](=O)[O-])ccc3n2C(C)C)CC1	1%	34%	-35%	-30%[59 µM]	-16%
CC1(C)CC(=O)C(C(c2cccnc2)C2C(=O)CC(C)(C)CC2=O)C(=O)C1	7%	32%	-1%	50µM*	-32%
Cc1ccc(CN2CCSCC2)cc1	3%	?	?	nt	22µM*
O=C(O)c1ccccc1C(=O)NCCc1c(C(=O)O)[nH]c2ccc(F)cc12	2%	4%	-13%	1%	-13%
CC(NS(C)(=O)=O)C(c1cccs1)N1CCN(c2ccccc2)CC1 (centres undefined)	14%	16%	-6%	20%[59 µM]	-12%
CCOc1cc(C(=O)Nc2cc3c(cc2N2CCCC2)n(C)c(=O)c(=O)n3C)cc(OCC)c1OCC	-8%	25%	-21%	10µM*	-22%
Oc1cc2ccccc2cc1-c1n[nH]c(=S)o1	23%	6%	?	4µM*	-23%
Clc1ccc(OCCn2cnc(Cl)c2Cl)cc1	0%	?	?	50µM*	-31%
Cc1ccc(S(=O)(=O)Nc2ccc3nc(-c4cccn4C)[nH]c3c2)cc1	-35%	45µM*	40µM*	-25%[12.7 µM]	16µM*
O=C(NNC(=O)C1CCCN(c2ncccn2)C1)c1ccc(F)cc1 (centres undefined)	-16%	17%	-30%	70%[59 µM]	-7%
O=S(=O)(Nc1ncccn1)c1ccc(NC(=S)NCc2ccco2)cc1	3%	19%	-19%	?	-26%[57.1 µM]
COc1ccc(OC)c(Nc2nc(-c3sc(N)nc3C)cs2)c1	13%	?	45µM*	32µM*	50µM*
CC(=O)Nc1ccc(SC[C@H](Cc2ccccc2)N2CC[C@@H](O)CCC2=O)cc1	-5%	27%	4%	8%[2.33 µM]	-2%
Cc1ccc(NC(=O)c2ccncc2)cc1S(=O)(=O)N(C)C	9%	33%	11%	50µM*	-6%
Cc1c(C(=O)OCC(C)C)[nH]c2c1C(=O)CC(c1ccco1)C2 (centres undefined)	-9%	18%	50µM*	40µM*	?
CC(C)(C)S(=O)(=O)/C(C#N)=C/c1cccn1S(=O)(=O)c1ccccc1	-2%	nt	nt	nt	nt
SMILES	GLS inh	HP1b chromo inh	BAZ2B block	G9a block	JMJD2A Tudor
O=C1CC(c2ccc(Cl)cc2)c2c(O)cc(O)cc2O1 (centres undefined)	-24%	19%	-3%	-16%	-5%
O=C1N[C@@H](Cc2cnc[nH]2)C(=O)N2CCC[C@@H]12	0%	12%	?	20µM*	-9%
O=C(NNC(=S)Nc1ccccc1)c1cc(Br)ccc1Cl	-24%	3%	-21%	40µM*	-24%
COc1cc(C(=O)OCC(=O)N2CCC(Cc3ccccc3)CC2)cc(OC)c1OC	-4%	40%	6%	8.9µM*	-2%
CC(=NNC(=S)Nc1ccc(C)cc1)c1ccccn1	23%	?	nt	nt	79µM*
CC(=O)c1ccc(N2CCN(S(=O)(=O)c3ccc4[nH]c5c(c4c3)CCCC5)CC2)cc1	1%	-16%	-37%	?	?
CC(=O)C1=C(O)C=C(c2ccco2)CC1c1ccco1 (centres undefined)	22%	5%	56µM*	?	-31%
CC(=O)Nc1ccc(/C(C)=N/Nc2nc(N3CCOCC3)nc(N3CCOCC3)n2)cc1	2%	-8%	nt	3%	?
c1ccc2c(c1)CCCN2c1nc2ccccc2n2cnnc12	1%	42%	0%	4%	-14%
CCOC(=O)C1CCCN(C(=O)CNC(=O)Cn2ccc3ccccc3c2=O)C1 (centres undefined)	2%	54%	-6%	14µM*	-10%[57.1 µM]
CC(=O)N1CCC2(CC1)C/C(=N\NC(=S)Nc1ccccc1C)c1cc(O)ccc1O2	26%	?	-31%	32µM*	?
Cc1cc(C(=O)CN2C(=O)C(=O)N(Cc3ccccc3)C2=O)c(C)n1-c1ccccc1F	15%	3%	-17%	-4%	-18%
O=C(COc1ccc(Br)cc1CO)Nc1ccccc1F	10%	9%	-2%	51%[59 µM]	-5%
Cc1cc[n+](-c2ccccc2)c2ccccc12	-6%	39%	-34%	25µM*	-23%
CC(C)(C)Cc1nnc(NS(=O)(=O)c2ccccc2)s1	13%	-1%	-19%	79µM*	-13%
CCCc1nnc(SCc2ccc(OC)cc2)n1N	?	?	4%	-27%[12.7 µM]	14µM*
Brc1ccc(Oc2ncc(CN3CCN(c4ccccc4)CC3)s2)cc1	24%	9%	-34%	-6%[12.7 µM]	-30%
CC(C)(C)c1cnnn1-c1ccc(/C=N/Nc2ccc([N+](=O)[O-])cc2)cc1	6%	8%	-11%	-4%	-25%
COc1cc(C)c(Cl)cc1S(=O)(=O)NCc1ccco1	-3%	38%	-27%	8%[12.7 µM]	-14%
CC1(C)CC(=O)C(C=Nc2ccccc2C(=O)O)=C(O)C1	3%	47%	5%	-24%[59 µM]	-23%
O=c1[nH]c2ccccc2nc1/C=C/c1ccc(Cl)cc1	?	8%	-3%	-5%	10µM*
Cc1ccc(Oc2ccc(NC(=O)CSc3n[nH]c(N)n3)cc2)cc1	18%	13%	-19%	?	-20%
COc1ccc(-c2nc(SCCOc3ccccc3Cl)n3[nH]c(=O)cc3n2)cc1	-4%	-3%	-2%	19%[59 µM]	-20%
COc1ccc(-c2nc3ccccc3nc2-c2ccc(OC)cc2)cc1	-1%	194%	90%	379%	100%
